Values joined by “and” are separate entries in the source; they are usually repeats but may differ in a detail not shown here. Equal values may be shown once. Inconclusive results are not listed. A call without a number means that no potency is given here. Active and inactive are the calls of the source. Calls come from the whole dose curve; as a rule, active = well fitted inhibition curve with a large enough effect in the repeat runs; inconclusive = weak or mixed curves; inactive = no such curve, though single readings can be large or run the other way. Starred links: 1 amine or outer side, 2 acyl side, 3 side chain; linkers in the order of their positions; H or OH if unused. Positions of bridges follow the written chain, without caps; N, C: chain ends. Non-standard residues stand in square brackets, D forms with d. Residues, ends and D or L forms follow the SMILES beside them. Chains are numbered I, II in the order given. Actinocin(9to1) = Cc1c2oc3c(C)ccc(C(=O)[*:1])c3nc-2c(C(=O)[*:2])c(N)c1=O; NMeV = CN[C@H](C(=O)O)C(C)C; Sar = CNCC(=O)O
Biological target: Cytochrome P450 3A4 (Homo sapiens) (UniProt P08684)
Test: Cytochrome P450 Family 3 Subfamily A Member 4 (CYP3A4) small molecule antagonists: luciferase reporter qHTS assay (AID 1671201); note: nearly all actives have a fitted effect of over 50% in size
Details: P450-Glo CYP3A4 enzyme, luciferin luminescence, 1 h; series mostly up to 115 µM
Outline: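 Compounds in DMSO were pin-transferred onto CYP3A4 enzyme-substrate mix and held 10 min at room temperature. NADPH regenerating solution started the reaction for 1 h; luciferin detection reagent stopped it, and luminescence was read after 20 min.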
Potency is the fitted concentration of half-maximal effect.

Cytochrome P450 3A4 (Homo sapiens), sequence (P08684 whole entry, looked up): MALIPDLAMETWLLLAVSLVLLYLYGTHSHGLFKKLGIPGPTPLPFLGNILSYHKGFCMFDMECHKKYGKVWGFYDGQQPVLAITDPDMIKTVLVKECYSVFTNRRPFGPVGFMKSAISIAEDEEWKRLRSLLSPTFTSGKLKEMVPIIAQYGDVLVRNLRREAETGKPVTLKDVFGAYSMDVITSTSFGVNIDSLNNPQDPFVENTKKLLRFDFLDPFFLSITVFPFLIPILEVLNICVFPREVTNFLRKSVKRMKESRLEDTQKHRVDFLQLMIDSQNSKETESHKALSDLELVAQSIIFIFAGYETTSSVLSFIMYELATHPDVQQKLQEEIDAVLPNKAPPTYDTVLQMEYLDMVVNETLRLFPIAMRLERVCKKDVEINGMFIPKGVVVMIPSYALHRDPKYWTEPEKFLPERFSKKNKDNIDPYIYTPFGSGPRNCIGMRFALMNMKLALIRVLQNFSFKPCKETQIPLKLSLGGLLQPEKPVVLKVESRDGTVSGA

Compound | Potency
CC(COc1ccccc1)N(CCCl)Cc1ccccc1 (stereo not given) | inactive
C#CC(C)(CC)OC(=O)c1ccccc1C(=O)O (stereo not given) | inactive
[Cl][In]([Cl])[Cl] | inactive
CCOC(=O)C(C)C(C)=O (stereo not given) | inactive
CC(C)C(=O)c1c(C(C)C)nn2ccccc12 | inactive
C=C(C)C1CC=C(C)C(OC(C)=O)C1 (stereo not given) | inactive
CCN(CC)c1ccc2c(C)cc(=O)oc2c1 | 20.2 µM (active) and 31.7 µM (active)
O=C(Oc1ccccc1)c1ccccc1O | inactive
O=C(O)CCc1ccccc1 | inactive
O=Nc1ccc(Nc2ccccc2)cc1 | 8.99 µM (active) and 12.6 µM (active)
NC(N)=Nc1nc(CSCC/C(N)=N/S(N)(=O)=O)cs1 | inactive
Cc1cccc(O)c1C | inactive
C=CC(=O)OCCCCCCOC(=O)C=C | 40.4 µM (active)
Cc1cc(C(C)(C)C)c(O)c(C(C)(C)C)c1 | inactive
COC(=O)/C=C/c1ccccc1 | inactive
CCC[C@H](N[C@@H](C)C(=O)N1[C@H](C(=O)O)C[C@@H]2CCCC[C@@H]21)C(=O)OCC | inactive
COc1nc(C)nc(Cl)c1NC1=NCCN1 | inactive
C=C(C)C(=O)O | inactive
CC(C)(O)CCC(C)(C)O | inactive
Cc1c2oc3c(C)ccc(C(=O)N[C@@H]4C(=O)N[C@H](C(C)C)C(=O)N5CCC[C@H]5C(=O)N(C)CC(=O)N(C)[C@@H](C(C)C)C(=O)O[C@@H]4C)c3nc-2c(C(=O)N[C@@H]2C(=O)N[C@H](C(C)C)C(=O)N3CCC[C@H]3C(=O)N(C)CC(=O)N(C)[C@@H](C(C)C)C(=O)O[C@@H]2C)c(N)c1=O (I: T[dV]P[Sar][NMeV] / II: T[dV]P[Sar][NMeV]; ester I:1-I:C, II:1-II:C; linker I:N-II:N via Actinocin(9to1)) | inactive

— PubChem BioAssay (Tox21)
